Screening data as filed in PubChem.
Rows were chosen to be rich in hits. Some 3.6% of all compounds tested hit in one or more screens of this group.
APOBEC3G inh: blocks human APOBEC3G single-stranded DNA deamination; Q9HC16; recombinant A3G, ssDNA deamination FAM/TAMRA fluorescence; inhibition, % at 20 µM; 0.28% of 330,000 active; AID 493012;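 active = inhibition of at least 40% at 20 µM, with no more than 30% in the related APOBEC3A deaminase screen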
Target sequence (Q9HC16 whole entry, looked up): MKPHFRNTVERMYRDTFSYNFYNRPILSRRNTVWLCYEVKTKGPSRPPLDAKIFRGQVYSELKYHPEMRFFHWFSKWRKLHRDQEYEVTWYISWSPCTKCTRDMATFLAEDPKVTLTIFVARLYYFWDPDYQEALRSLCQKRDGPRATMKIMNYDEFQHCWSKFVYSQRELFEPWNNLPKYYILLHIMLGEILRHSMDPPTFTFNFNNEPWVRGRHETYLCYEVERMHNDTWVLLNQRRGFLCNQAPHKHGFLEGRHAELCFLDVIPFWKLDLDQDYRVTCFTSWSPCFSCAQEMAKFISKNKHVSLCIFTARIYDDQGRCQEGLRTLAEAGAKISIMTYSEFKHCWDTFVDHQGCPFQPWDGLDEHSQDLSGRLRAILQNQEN
esBAF inh: blocks esBAF chromatin remodeling in mouse ES cells | reporter increase, % at 12.5 µM | Bmi1-luciferase knock-in reporter, 24 h; 100% = twice the neutral-well signal | 2% of 350,000 active; in the data active = activation above about 40%; inconclusive = no clear call, values can overlap the other calls;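 note: a rise in the Bmi1 reporter signal indicates esBAF inhibition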
PHOSPHO1 block: blocks human PHOSPHO1 phosphatase activity. Q8TCT1. recombinant PHOSPHO1, absorbance phosphatase assay. inhibition, % at 13.3 µM. 1.1% of 290,000 active. AID 1565; in the data active = inhibition above about 60%
Target sequence (Q8TCT1 whole entry, looked up): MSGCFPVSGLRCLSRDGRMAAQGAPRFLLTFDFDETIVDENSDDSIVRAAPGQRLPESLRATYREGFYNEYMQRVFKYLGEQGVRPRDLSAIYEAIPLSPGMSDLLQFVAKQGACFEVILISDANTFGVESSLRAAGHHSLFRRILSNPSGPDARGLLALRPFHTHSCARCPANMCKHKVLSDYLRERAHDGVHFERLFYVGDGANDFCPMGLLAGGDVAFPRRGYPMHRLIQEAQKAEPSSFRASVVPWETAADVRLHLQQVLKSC
Wnt bcat act: Wnt/beta-catenin pathway activation | Wnt/beta-catenin reporter cell assay, activator, plate reader | AID 743398 | activation, % at 9.35 µM | 1.2% of 300,000 active; in the data active = activation above about 30%, passing the limit was not always enough; inconclusive = no clear call, values can overlap the other calls
MITF act: increases MITF-driven TRPM1 promoter luciferase signal; SK-MEL-5 TRPM1-promoter luciferase, 24 h; % of positive control, neutral wells = 0; activation, % at 12.5 µM; 0.75% of 300,000 active;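 active = mean activation of at least 80% with every replicate also reaching 80%; inconclusive = mean reaches 80% but some replicate falls short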
A3A deaminase: inhibitors of human APOBEC3A DNA deaminase; recombinant A3A, FAM/TAMRA ssDNA deamination fluorescence; inhibition, % at 20 µM; 0.41% of 330,000 active;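 active = at least 40% inhibition at 20 µM here, with at most 30% in a related deaminase screen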
Hits are given with their value; n = inactive; u = inconclusive; x = no result given.

SMILES | APOBEC3G inh | esBAF inh | PHOSPHO1 block | Wnt bcat act | MITF act | A3A deaminase
CCOC(=O)c1ccc(NC(=O)N2CCc3ccccc3C2)cc1 | n | n | n | n | n | n
Cc1ccc(C)n1-c1ccc(-c2ccn[nH]2)cc1 | n | n | n | n | n | n
N/C(=N\OC(=O)Cc1cccc2ccccc12)c1ccccn1 | n | x | n | 42.2 | n | n
Cc1cccc(OCCn2c(=O)sc3ccccc32)c1 | n | 68 | n | x | 91 | n
C[C@H](CO)N1C[C@H](C)[C@H](CN(C)S(=O)(=O)c2cn(C)cn2)Oc2ccc(N(C)C)cc2CC1=O | x | n | x | x | x | x
COCCCNC(=S)Nc1ccc(C)cc1 | n | n | n | n | n | n
Cc1cccc(C)c1OCc1cc(C(=O)N2CCC(c3ccccc3)CC2)no1 | n | n | n | n | n | n
O=C(C1CCCC1)N1[C@H](CO)[C@H]2c3ccccc3N(S(=O)(=O)c3ccc(F)cc3)C[C@H]21 | x | n | x | x | x | x
C/C(=N/NC(=O)c1ccco1)c1ccc(NC(=O)c2ccc(Br)o2)cc1 | n | 46.9 | n | n | n | n
COc1cc(/C=N/O)ccc1Oc1ccc([N+](=O)[O-])cc1[N+](=O)[O-] | n | n | n | 35.7 | n | n
N#C[C@@H]1[C@H](c2ccc(C3=CCCC3)cc2)[C@H](CO)N1C(=O)Nc1ccccc1F | x | n | x | x | x | x
O=C(Cc1ccccc1)N1CC[C@@H]2[C@H]1c1cc(-c3ccc(F)cc3)ccc1N[C@@H]2CO | x | n | x | x | x | x
COc1cc(/C=C/C(=O)NNc2c(F)c(F)cc(F)c2F)ccc1OC(F)F | n | x | n | x | n | n
C/C=C/c1cnc2c(c1)C(=O)N([C@@H](C)CO)C[C@H](C)[C@@H](CN(C)C(=O)NCCC)O2 | x | n | x | x | x | x
C[C@@H]1CN([C@@H](C)CO)C(=O)Cc2cc(NS(=O)(=O)c3cn(C)cn3)ccc2O[C@@H]1CN(C)Cc1ccc(-c2ccccc2)cc1 | x | n | x | x | x | x
CC(/C=N/NC(=O)c1ccccc1C)=C\c1ccccc1 | n | x | x | u | x | n
CCn1c(/C=N/c2nc3ccccc3n2C)nc2ccccc21 | n | x | n | n | n | n
Brc1ccccc1OCCCOc1cccc2cccnc12 | n | 77 | n | n | x | n
Oc1csc(Cc2nc(-c3ccc4ccccc4c3)cs2)n1 | n | 69 | n | x | x | n
Cc1nc(-c2ccc(Cl)cc2)sc1C1(C)CC(c2ccccc2)=NO1 (stereo unspecified) | n | 58.9 | x | n | n | n
O=C(NCC1CCCO1)c1ccc(COc2ccccc2)cc1 (stereo unspecified) | n | 48.7 | n | n | n | n
COc1ccc(NC(=O)Nc2ccc3c(c2)[C@@H]2C[C@H](CC(=O)N(C)C)O[C@H](CO)[C@@H]2O3)cc1 | x | n | x | x | x | x
O=C(CCc1ccccc1)Nc1ccc(NC(=O)c2ccco2)nc1 | n | n | n | 36 | u | n
CNC[C@@H]1OCCCC[C@@H](C)Oc2ccc(NS(=O)(=O)c3ccc(F)cc3)cc2C(=O)N([C@@H](C)CO)C[C@@H]1C | x | n | x | x | x | x
O=C(Nc1nccs1)c1ccc(-c2ccc([N+](=O)[O-])cc2)o1 | x | 69 | n | n | n | x
SMILES | APOBEC3G inh | esBAF inh | PHOSPHO1 block | Wnt bcat act | MITF act | A3A deaminase
CCn1c(COc2ccc(C(C)C)cc2)nnc1SCC(=O)Nc1nccs1 | n | n | 96.9 | x | n | n
COc1ccccc1-n1c(CNC(=O)c2ccc(S(=O)(=O)N3CCOCC3)cc2)n[nH]c1=S | 42 | n | n | x | n | n
C[C@H]1CN([C@@H](C)CO)C(=O)c2cc(NC(=O)CCCN(C)C)ccc2O[C@@H]1CN(C)C(=O)Nc1ccc2c(c1)OCO2 | x | n | x | x | x | x
Cc1ccc(S(=O)(=O)Nc2cccc3c2O[C@H](CN(C)C(=O)Nc2ccc4c(c2)OCO4)[C@@H](C)CN([C@H](C)CO)C3=O)cc1 | x | 49.2 | x | x | x | x
Clc1ccc(C=NN2CCCCCC2)cc1Cl | x | x | x | 56 | n | x
O=c1c2ccccc2nc(N/N=C/c2ccc(O)cc2)n1O | n | 47 | 88 | x | n | n
O=C(CN1CCOCC1)NCC[C@H]1CC[C@@H](NC(=O)Cc2ccccn2)[C@H](CO)O1 | x | n | x | x | x | x
O=C(Nc1cc(F)ccc1F)N[C@H]1CC[C@@H](CCNC(=O)c2cnccn2)O[C@H]1CO | x | n | x | x | x | x
N#CC1=C2SCN(Cc3ccco3)CN2C(=O)CC1c1ccccc1F (stereo unspecified) | n | n | 82.7 | x | n | n
CCOC(=O)CSc1nnc(Cc2ccccc2)n1-c1cccc(Cl)c1 | n | n | n | x | n | n
COCC(=O)NC[C@H]1[C@H](c2ccccc2)[C@@H](CO)N1C(C)=O | x | n | x | x | x | x
COc1ccc(NC(=O)N(C)C[C@H]2Oc3c(NS(=O)(=O)c4ccc(OC)cc4)cccc3C(=O)N([C@@H](C)CO)C[C@H]2C)cc1 | x | n | x | x | x | x
O=C(C[C@@H]1CC[C@H](NC(=O)NC2CCCC2)[C@H](CO)O1)NCc1ccc(F)cc1 | x | n | x | x | x | x
Cc1ccc(CSCCNC(=O)c2ccc(C)cc2)cc1 | n | x | 61.8 | n | n | n
N#CCc1nc(CSc2nc3ccccc3o2)cs1 | n | 102 | n | n | n | n
O=[N+]([O-])c1ccc(NN=Cc2cccc3ccccc23)nc1 | x | x | x | n | n | x
Cc1oc2cc3c(C(=O)N4CCCCC4)c(C)oc3cc2c1C(=O)N1CCCCC1 | n | 149 | n | x | n | n
O=C(C[C@@H]1C=C[C@@H](NC(=O)C2CC2)[C@@H](CO)O1)Nc1ccccc1 | x | n | x | x | x | x
N#Cc1c(Sc2ncc(C(F)(F)F)cc2Cl)nsc1C/C=N\OCc1c(F)cccc1Cl | n | x | 78.7 | x | n | n
Clc1ccccc1CSc1cnnc2ccccc12 | x | 45 | x | n | n | x
C[C@@H]1CN([C@@H](C)CO)C(=O)c2cc(C#CCN(C)C)cnc2O[C@H]1CN(C)C(=O)NC1CCCCC1 | x | n | x | x | x | x
O=C1/C(=C/c2ccccc2[N+](=O)[O-])COc2ccccc21 | n | 56 | n | n | n | n
CCNC(=S)NNC(=O)c1cc(-c2cccc(C)c2)nc2ccccc12 | n | n | 72 | n | n | n
O=[N+]([O-])c1ccccc1/C=N/N1CCN(c2ccccn2)CC1 | n | 60.0 | n | n | x | n
COC(=O)c1ccc(NC(=O)Nc2cccc(F)c2)cc1 | n | 70 | n | x | n | n
SMILES | APOBEC3G inh | esBAF inh | PHOSPHO1 block | Wnt bcat act | MITF act | A3A deaminase
C[C@H](CO)N1C[C@H](C)[C@H](CN(C)Cc2ccccc2)OCCCC[C@H](C)Oc2ccc(N(C)C)cc2C1=O | x | n | x | x | x | x
CCCOc1ccc(-c2csc(N)n2)cc1[N+](=O)[O-] | n | x | n | n | 99.3 | n
CCn1c(CSc2nc3ccccc3s2)nnc1SCC(=O)c1ccc(O)cc1O | n | n | 83 | x | n | n
Cc1ccc(/C=C(\C#N)C(=O)Nc2ccccn2)o1 | n | 62.8 | n | n | 103.2 | n
O=C(CSc1nncs1)NCCNC(=O)CSc1nncs1 | n | n | x | n | n | n
Cc1c(OC(C)C(=O)N[C@H](C(=O)O)c2ccccc2)ccc2c3c(c(=O)oc12)CCCC3 (stereo partly specified) | n | n | n | n | n | n
Cc1c(Cl)cccc1NC(=O)c1cc(-c2ccccc2O)n[nH]1 | n | 49.0 | n | n | n | n
